# Source: PubChem
# Compounds with a hit are over-represented: about 6.2% of the library has one in this group of screens.
# SUMO Mot1 rescue: yeast Mot1-301 growth rescue at high temperature, primary screen, SUMOylation pathway inhibitor project, S. cerevisiae, ATP luminescence, 38.5C; S. cerevisiae Mot1-301 growth rescue; percent above DMSO median, 100 means doubled; AID 2716, 2010; growth rescue, % at 18.8 µM; 1% of 320,000 active;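 active = every valid replicate shows activation above 250% relative to neutral control wells; inactive = the rest, any valid replicate at or below 250%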;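 note: OY570 slx delta 5 strain wells were the positive control but not used for scaling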
# AI-2 QS mod: Vibrio harveyi AI-2 quorum sensing modulators, primary screen, JMH597 strain, luminescence/OD600 ratio; Vibrio harveyi JMH597 AI-2 luminescence/OD600 ratio, 9 h; active compounds read low; strain lacks LuxN and CqsS sensors; 0 = neutral-control median; activity change, % at 7.5 µM; 0.4% of 300,000 active; AID 2094, 2009; in the data active = activity change below about -75%, passing the limit was not always enough;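 note: luminescence divided by OD600 gain over 9 h not by final OD600 alone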
# GRIN3A LBD mod: binders of NR3A ligand-binding domain, primary screen, biophysical, differential scanning fluorimetry, uHTS; NR3A LBD differential scanning fluorimetry, Tm shift; 0% = protein alone, 100% = glycine-bound protein; Tm shift relative to glycine control, % at 25 µM; 2.5% of 340,000 active; AID 1259313, 2017;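 active = melting temperature shift of at least 10% of the positive control shift, at one fixed dose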
# NTR1 agonist: agonists of human NTR1, primary screen, imaging, U2OS cells, beta-arrestin-GFP, high content; Neurotensin receptor type 1 (Homo sapiens), P30989; NTR1-U2OS beta-arrestin-GFP spot imaging, agonist mode; activation, % at 20 µM; 0.17% of 330,000 active; AID 493036, 2011;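 active = activation at or above 40% of the spot to cytoplasm intensity ratio, with at least 20 cells analyzed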;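 note: 0% = DMSO without peptide and 100% = 100 nM NTR1 peptide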
# AHR activator: AHR activators, primary screen, cell-based, luminescence, luciferase reporter, human; activation, % at 5 µM; 2.5% of 320,000 active; AHR-responsive luciferase reporter cells; in the data active = activation above about 47%;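 note: 0% = vehicle wells and 100% = reference agonist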
# Target sequence (P35869 whole entry, looked up): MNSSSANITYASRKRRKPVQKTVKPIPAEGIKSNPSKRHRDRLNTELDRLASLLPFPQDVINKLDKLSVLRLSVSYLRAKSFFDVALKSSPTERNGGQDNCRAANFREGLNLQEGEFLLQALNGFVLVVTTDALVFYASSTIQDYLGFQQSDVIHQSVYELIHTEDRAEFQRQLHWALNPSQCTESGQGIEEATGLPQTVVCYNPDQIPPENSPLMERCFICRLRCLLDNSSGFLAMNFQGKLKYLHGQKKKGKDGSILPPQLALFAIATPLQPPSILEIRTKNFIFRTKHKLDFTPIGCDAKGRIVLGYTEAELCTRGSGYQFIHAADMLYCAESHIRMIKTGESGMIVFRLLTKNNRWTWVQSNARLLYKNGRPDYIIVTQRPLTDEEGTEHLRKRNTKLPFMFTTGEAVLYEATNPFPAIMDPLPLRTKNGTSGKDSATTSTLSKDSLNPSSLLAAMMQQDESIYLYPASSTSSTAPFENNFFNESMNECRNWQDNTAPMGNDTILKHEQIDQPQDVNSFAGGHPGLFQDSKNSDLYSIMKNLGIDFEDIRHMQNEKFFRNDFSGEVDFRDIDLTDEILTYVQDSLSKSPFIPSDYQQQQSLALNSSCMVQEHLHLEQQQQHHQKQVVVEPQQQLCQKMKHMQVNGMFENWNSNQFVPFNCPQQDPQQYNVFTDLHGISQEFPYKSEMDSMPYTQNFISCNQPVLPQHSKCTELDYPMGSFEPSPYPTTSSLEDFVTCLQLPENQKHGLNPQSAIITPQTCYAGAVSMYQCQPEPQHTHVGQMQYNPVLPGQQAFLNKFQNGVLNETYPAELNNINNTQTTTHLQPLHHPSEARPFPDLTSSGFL
# H9c2 protect: cardioprotection against H2O2-induced cell death, primary screen, uHTS, H9c2 cells, ATPLite luminescence | H9c2 cardiomyocytes, H2O2 injury protection, 2 h | protection from H2O2 cell death, % at 20 µM | 0.63% of 360,000 active;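 active = compounds giving at least 50% protection of heart cells from peroxide-induced death in the single-dose screen, raw or plate-pattern-corrected value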;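 note: 0% = DMSO wells with peroxide and 100% = DMSO wells without peroxide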
# The depositor's hits bear a star; x = no result given.
SMILES,SUMO Mot1 rescue,AI-2 QS mod,GRIN3A LBD mod,NTR1 agonist,AHR activator,H9c2 protect
CN1/C(=C\C=Nc2ccc3ccccc3c2)C(C)(C)c2ccccc21,-21,x,x,2,55*,-24
O=C(N/N=C/c1cccnc1)c1ccc(NC(=O)c2cccc(Cl)c2)cc1,18,50,12*,-1,3,2
COc1ccc(C(=O)CC(c2ccccc2)S(=O)(=O)c2ccc(C)cc2)cc1 (stereo not drawn),-2,14,x,10,4,x
CCc1ccc(/C=c2\s/c(=C\C(=O)C(C)(C)C)[nH]c2=O)cc1,129,63,9,24,27,-12
CCC(C)(C)c1ccc2c(c1)C(=O)c1ccccc1C2=O,448,-5,4,6,72*,-19
COc1ccc(C(=O)O/N=C(/c2ccccc2)c2ccncc2)cc1OC,-1,29,-1,1,1,59*
CCOC(=O)c1ccc(NC(=O)c2nn(CC)cc2Br)cc1,349*,26,8,2,0,-10
COc1ccc(NC(=O)N2CCC(c3nc(-c4cccs4)no3)CC2)cc1,-2,14,-1,-2,60*,-2
Nc1nc(CSc2nc3ccccc3s2)nc(Nc2ccccc2)n1,134,-7,x,27,15,x
O=C(NCCc1c[nH]c2ccccc12)c1cc2sccc2n1Cc1ccccc1,15,-32,0,5,6,-5
O=C(NCc1cccs1)c1noc2c1CCCC2,-10,x,11*,-2,-1,4
O=C(Nc1cccc(N=Cc2cc(Cl)cc(Br)c2O)c1)c1ccco1,243,10,8,0,8,50*
NC(=O)N/N=C/c1cn(-c2ccccc2)nc1-c1cccs1,8,13,1,5,33,-9
CC1=C(/C=C/C(C)=C/C=C/C(C)=C\C(=O)O)C(C)(C)CCC1,8,4,3,6,-7,-7
CCCCn1ccnc1C(=O)c1cc(S(=O)(=O)N2CCOCC2)ccc1C,-17,13,0,1,-2,-12
Cc1ccc(-n2nnnc2CNC(=O)c2ccc3c(c2)OCO3)cc1C,330*,16,1,1,4,0
CC(=O)Nc1ccc(NC(=O)[C@@H](NC(=O)N2C[C@H]3C[C@@H](C2)c2cccc(=O)n2C3)C(C)C)cc1,4,17,-1,-2,0,1
C[C@@H]1C(c2cccc(Cl)c2)=NN(c2ccc(Br)cc2)[C@H]1C(=O)N1CCOC1=O,x,x,21*,10,x,2
COc1cc(OC)cc(-c2sc3ccc(OC)cc3c2C#CC2(N)CCCCC2)c1,16,x,-9,12,11,-23
O=C(Nc1cccc(O)c1)c1cc2nc(-c3ccccc3)cc(-c3ccccc3)n2n1,-8,2,20*,9,2,17
C(=N\Nc1nc(-c2ccccc2)cs1)/c1ccncc1,52,26,-16,8,60*,3
CC(C)c1cccc(-c2csc(C(C)(O)c3cccc(F)c3)n2)c1 (stereo not drawn),x,x,x,x,x,-7
CC(=O)Nc1ccc(-c2csc(Nc3ncccn3)n2)cc1,9,13,4,0,15,-4
CCCNC(=O)C1(C)CCCN(Cc2ccc(C)cc2)C1 (stereo not drawn),x,x,x,x,x,6
O=C(c1ccc(CS(=O)c2ccccc2Cl)o1)N1CCN(c2ccccn2)CC1 (stereo not drawn),1,9,0,0,59*,9
SMILES,SUMO Mot1 rescue,AI-2 QS mod,GRIN3A LBD mod,NTR1 agonist,AHR activator,H9c2 protect
CCOc1ccc2nc(NC(=O)C3CCCO3)sc2c1 (stereo not drawn),21,-4,0,0,12,-2
O=C(Nc1ccc(Cl)c(Cl)c1)NC1CCS(=O)(=O)C1 (stereo not drawn),121,18,-7,-1,4,2
O=C(O)c1cccc(-n2nc(-c3ccc(Cl)c([N+](=O)[O-])c3)c3ccccc3c2=O)c1,6,4,3,1,-2,5
Cc1oc(-c2ccc(C(F)(F)F)cc2)nc1CN(Cc1ccccn1)C[C@@H]1CCC(=O)N1,-13,18,0,0,75*,-2
CSc1ncccc1C(=O)OCc1nc2ccsc2c(=O)[nH]1,27,-49,2,2,18,6
Cc1cccc(NCC(=O)N/N=C/c2cccc(Br)c2)c1,-15,14,-20,1,14,-9
COc1ccccc1-c1noc(-c2ccncc2)n1,1,9,0,2,20,-11
O=C(CSC1=NS(=O)(=O)c2cc(Cl)ccc2N1)c1ccc(Cl)cc1,-6,19,12*,0,1,-10
CCN(C[C@H]1N[C@@](Cc2ccccc2)(C(=O)OC)[C@H]2C(=O)N(C)C(=O)[C@@H]12)S(=O)(=O)c1ccc(OC)cc1,3,x,-2,-3,0,60*
COc1cc2ccccc2cc1C(=O)NCc1ccncc1,4,12,0,3,50*,4
O=C(NNC(=O)c1ccc2nonc2c1)Nc1ccc(Cl)cc1,-3,21,-5,2,77*,-4
O=C(NNc1nc(-c2ccccc2)cs1)c1ccco1,-9,-31,-3,1,72*,6
O=C(NCc1cccnc1)Nc1ccccc1C(F)(F)F,-2,22,0,0,6,-3
N#Cc1c(-c2ccco2)cc(-c2ccccn2)nc1N,1,18,-14,0,16,88*
O=C1OC/C(=C(/O)c2ccc(Cl)cc2)C1=O,-5,15,2,0,0,-3
CC(C)(C)c1ccc(C(=O)NCc2nnc(SCC(=O)NC3CCCCC3)o2)cc1,6,-2,2,0,1,-4
C#CCSc1nnc(-c2c[nH]c3ccccc23)n1C,6,7,-2,-1,49*,-5
Cn1cc(/C=N/NC(N)=S)c2ccccc21,57,11,-1,2,15,-4
CC(=O)Nc1cccc(-c2csc(NCc3ccccc3)n2)c1,7,-35,-7,2,26,-9
Cc1cccc(-n2c(O)c(C=NCCCN3CCOCC3)c3ccccc3c2=O)c1,4,-4,3,-1,-5,7
